# Experimental data published in PubChem BioAssay (NCI).
# The panel holds about 83,000 compounds, 20% with a hit somewhere; the sample as a whole holds those more often.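 A percent growth of 40 corresponds to 60% growth inhibition; 0 means no net growth; -100 means all cells died. Active threshold: below 10.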 Unmarked numbers belong to inactive results. Activity calls are given as the source filed them.
# System: HL-60(TB) leukemia
# Test: NCI-60 one-dose screen, 48 h (100 = growth as untreated, 0 = no growth, -100 = all killed)
# Settings: 10 µM unless noted
row,Structure (SMILES),growth
1,CCc1nnc(NC(=O)c2cc(-c3ccc(Cl)cc3Cl)oc2C)s1,88.5%
2,OC1CCN(CCCOc2c3ccc(Cl)cc3nc3c2oc2ccccc23)CC1,-35% (active)
3,COc1ccc(-c2nc3ccc(-c4nnc(SCC(=O)Nc5ccc(C(=O)/C=C/c6ccccc6)cc5)o4)cc3[nH]2)cc1OC,100%
4,O=C(N/N=C/c1ccc([N+](=O)[O-])o1)c1[nH]c2ccc(Br)cc2c1-c1ccccc1,-42.1% (active)
5,O=S(=O)(NCCCNc1nccc(-n2cnc3ccccc32)n1)c1ccc(F)cc1,90.9%
6,O=C(CCCCCCNC(=O)C(O)(O)C(F)(F)F)Nc1nc2ccccc2s1,11.3%
7,O=C(/C=C/c1csc(Br)n1)NO,-36.2% (active)
8,CCc1ccc(NC(=O)N[C@@H](Cc2cccc(C)c2)C(=O)N[C@@H]2C(=O)N3CCC[C@H]3C(=O)N3CCCC[C@H]3C(=O)N[C@@H](CO)C(=O)N3C[C@H](C)C[C@H]3C(=O)O[C@H]2C)c(F)c1,15.8%
9,O=C(/C=C/c1cn(-c2ccccc2)nc1-c1ccc(Cl)cc1)c1cc2ccccc2oc1=O,85.6%
10,CC1=C(C)C(=O)C(Nc2ccc3c(c2)OCO3)=C(Br)C1=O,44.2%
11,Cn1c2nc3ccccc3c-2cc2ccccc21,41.6%
12,CCCCN1C(=O)/C(=c2\sc3n(c2=O)C2C(NN=3)N(CC)C(=O)N2CC)c2cccc(C)c21 (stereo not given),2.95% (active)
13,O=S(=O)(NCCNc1nccc(-n2cnc3ccccc32)n1)c1ccc(C(F)(F)F)cc1,73.8%
14,O=C(CSc1nnc(-c2ccc(Cl)cc2)n1-c1ccccc1)Nc1ccc(Br)cc1,81.4%
15,O=C(Nc1ccc(Cl)cc1)Nc1nc2ccc([N+](=O)[O-])cc2s1,-51% (active)
16,O=C(CSc1cc[n+](CCCCO)c2ccccc12)n1ccc2ccccc21,106%
17,COc1ccc(C2C(C#N)=C(N)Oc3c2sc2ccc(C)cc32)cc1 (stereo not given),12.5%
18,N#Cc1c(-c2cccs2)cc(-c2cnccn2)nc1SCC(=O)N/N=C/c1cccs1,96.2%
19,CC[C@@](C)(NC(=O)C(C)(C)NC(=O)[C@@H](NC(=O)[C@@H]1CCCN1C(=O)C(C)(C)NC(=O)[C@H](CC(C)C)NC(=O)CNC(=O)C(C)(C)NC(=O)[C@@H](NC(=O)C(C)(C)NC(=O)[C@H](CCC(N)=O)NC(=O)[C@H](C)NC(=O)C(C)(C)NC(=O)[C@H](C)NC(=O)C(C)(C)NC(=O)[C@@H]1CCCN1C(=O)C(C)(C)NC(C)=O)C(C)C)C(C)C)C(=O)N[C@@H](CCC(N)=O)C(=O)N[C@@H](CCC(N)=O)C(=O)N[C@H](CO)Cc1ccccc1,-50.8% [4.25 µM] (active)
20,Cc1ccc(C2=NN(C)C(=O)C3(CCCC3)C2)cc1,77.8%
21,COc1ccc(NC2=C(Cl)C(=O)C(C)=C(C)C2=O)cc1OC,88.4%
22,O=c1[nH]c(CCl)nc2c1cnn2-c1ccccc1,109%
23,C=C(C=O)[C@@H]1CC[C@]2(C)[C@H](CC=C3[C@H]4[C@@H](C)[C@H](C)CC[C@]4(C(=O)OC)CC[C@]32C)[C@@]1(C)CCC#N,-25.2% (active)
24,COc1cc(/C=C/C(=O)c2ccc(NC(=O)COc3cccc4cccnc34)cc2)cc(OC)c1OC,34.7%
25,CC(C)NC(=O)c1cc(-c2ccc(NC(=O)Nc3ccc(F)c(C(F)(F)F)c3)cc2)nc2cccnc12,109%

row,Structure (SMILES),growth
1,COc1ccc(NC(=O)Nc2ccc3c(ccn3C(=O)c3cccc(F)c3)c2)cc1,85.2%
2,CN1CCN(c2ccc(/C=N/Nc3nc4ccccc4c(=O)n3-c3ccccc3)cc2)CC1,113%
3,CCCn1cnc2c(c1=N)C(c1ccc(OC)cc1)c1sc3c(CC)cccc3c1O2 (stereo not given),-12.9% (active)
4,O=C(CCCCCCN1CC(=O)N2[C@@H](C3CC3)c3[nH]c4ccccc4c3C[C@H]2C1=O)NO,31.8%
5,Cc1ncn(-c2ccc(/C=N/Nc3ccnc4cc(Cl)ccc34)cc2)c1C,-40.4% (active)
6,N#Cc1nc(-c2ccccc2)oc1N1CCC(CO)C1 (stereo not given),107%
7,N#Cc1nc(-c2ccccc2)oc1N1CCC(C2(C(F)(F)F)N=N2)CC1,95.4%
8,N#Cc1nc(-c2ccccc2)oc1S(=O)(=O)N1CCN(CCc2ccccn2)CC1,5.71% (active)
9,COc1ccc(/C=C/C(=O)c2ccc(NC(=O)CSc3nnc(-c4ccc5nc(-c6ccc(Cl)cc6)[nH]c5c4)o3)cc2)cc1,78.6%
10,COc1ccc(C(=O)CSc2nc3c(c(Nc4ccc(S(N)(=O)=O)cc4)n2)CCCC3)cc1,101%
11,Cc1ccc(S(=O)(=O)c2nc(-c3ccc(F)cc3)oc2S(C)(=O)=O)cc1,62.4%
12,C[C@@H](Nc1c(C#N)cnc2ccc(-c3cnc(N)nc3)cc12)c1ccccc1,8.49% (active)
13,COc1cccc(OC)c1-c1nnn(C)c1C(=S)N1CCN(c2ccc([N+](=O)[O-])cc2Cl)CC1,44.3%
14,CO/N=C1\CCc2c(sc(NC(=O)c3cccc(C(F)(F)F)c3)c2C(N)=O)C1,70.3%
15,COc1cc2cc(Oc3ccc(NC(=O)c4cccc(C(F)(F)F)c4)cc3)c(C)nc2cc1OCCN1CCCCC1,-51.6% (active)
16,O=C(COc1cccc2cccnc12)Nc1ccc(C(=O)/C=C/c2ccc(Cl)cc2)cc1,64.4%
17,CC[C@@](C)(NC(=O)C(C)(C)NC(=O)[C@@H](NC(=O)[C@@H]1CCCN1C(=O)C(C)(C)NC(=O)[C@H](CC(C)C)NC(=O)CNC(=O)C(C)(C)NC(=O)[C@@H](NC(=O)C(C)(C)NC(=O)[C@H](CCC(N)=O)NC(=O)[C@H](C)NC(=O)C(C)(C)NC(=O)[C@H](C)NC(=O)C(C)(C)NC(=O)[C@H](C)NC(=O)C(C)(C)NC(C)=O)C(C)C)C(C)C)C(=O)N[C@@H](CCC(N)=O)C(=O)N[C@@H](CCC(N)=O)C(=O)N[C@H](CO)CC1CCCCC1,-35.2% [5 µM] (active)
18,COc1cc(-c2nc3ccc(-c4nnc(SCC(=O)Nc5ccc(C(=O)/C=C/c6ccc(Cl)cc6)cc5)o4)cc3[nH]2)cc(OC)c1OC,92.5%
19,Oc1ccc(CSc2nnc(-c3ccc(Cl)cc3)o2)c2cccnc12,12.6%
20,COc1cccc2cc(-c3cc4ccccc4[nH]3)/c(=N\NC(=O)c3ccc(Cl)cc3)oc12,-11.8% (active)
21,CCCCCC[n+]1ccc(SCC(=O)n2ccc3ccccc32)c2ccccc21,74.8%
22,C#Cc1nc(/C=C/C(=O)c2nccn2C)cs1,-40.3% (active)
23,Nc1n[nH]c2cccc(C#Cc3cccc(NC(=O)c4cccc(OC(F)(F)F)c4)c3)c12,17.7%
24,CN1CCN(c2ccc3c(c2)nc(NNC(=O)c2ccncn2)c2cccn23)CC1,10.4%
25,NC(N)=Nc1ccc(Oc2cccc(NC(N)=Nc3ccc(I)cc3F)c2)cn1,39.3%
